This is a sample that favours compounds with a hit; in the whole collection about 1.6% have one here.
KCNQ2 enhance: potentiators of rat KCNQ2 potassium channel; Potassium voltage-gated channel subfamily KQT member 2 (Rattus norvegicus), O88943; CHO-K1 KCNQ2, FluxOR thallium flux fluorescence; stronger effect = higher value; B-score at 10 µM; 310,000 compounds, 0.54% hits;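 active = fluorescence ratio B-score at least 3 SD of library B-scores, with initial fluorescence B-score within 3 of them, cut at about 5.3 in these data; same plate scores as AID 2156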;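 also: B-score of peak minus minimum over baseline fluorescence ratio after K+ and Tl+ stimulus; positive B-score means potentiation of KCNQ2 with more thallium influx and brighter signal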
KCNQ2 inh: rat KCNQ2 potassium channel inhibitors, primary screen, cell-based, CHO-K1, FluxOR thallium flux, B-score; 20 min; stronger effect = lower value; B-score at 10 µM; 310,000 compounds, 1.1% hits; AID 2156, 2009; Potassium voltage-gated channel subfamily KQT member 2 (Rattus norvegicus), O88943;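 active = fluorescence ratio B-score at most minus 3 library SDs, with starting brightness B-score within 2 library SDs, cut at about -5.5 in these data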
Numbers without * were called inactive; i = inactive; nt = no result shown.

SMILES	KCNQ2 enhance	KCNQ2 inh
CC1CCCCN1C(=O)c1cc2nc(-c3ccccc3)cc(-c3ccccc3)n2n1 (stereo not drawn)	-5.71	-5.71*
CCOc1ccc(Nc2ccnc3cc(Cl)ccc23)cc1	nt	i
Cn1cc(S(=O)(=O)N2CCN(c3cccc(C(F)(F)F)c3)CC2)c(=O)n(C)c1=O	nt	i
Cc1ccc(N2NC(C)(c3cccs3)NC2=S)cc1 (stereo not drawn)	0.02	i
O=Cc1c(-c2ccc(Cl)cc2)oc2ccc(O)cc12	nt	i
O=C(NCCCN1CCOCC1)c1sc2ccccc2c1Cl	0.7	i
CN(Cc1ccc(F)cc1)C(=O)C(c1ccccc1)c1ccccc1	nt	i
Cc1cccc(N(C(=O)c2csnn2)C(C(=O)NCc2ccccc2)c2ccc(C)o2)c1 (stereo not drawn)	nt	i
COc1ccc2nc3oc(C(=O)N4CCN(c5cccc(Cl)c5)CC4)cc3cc2c1	-5.75	-5.75*
COc1cccc(C2C(=O)N(C3CCCCC3)CC(=O)N2Cc2ccc(F)cc2)c1 (stereo not drawn)	-6.98	-6.98*
COc1cccc(C2c3[nH]c4ccccc4c3C[C@H]3C(=O)N(C4CC4)CC(=O)N23)c1 (stereo partly drawn)	nt	i
Cc1cc(C)n(-c2ccc(NC(=O)C3CCN(Cc4ccc(C)o4)CC3)cc2)n1	0.87	i
Cc1cccc(C)c1OCC(=O)Nc1ccccc1C(F)(F)F	-7.01	-7.01*
CC(C)c1ccc(NC(=O)C(c2ccccc2)N(C)C(=O)c2cnccn2)cc1 (stereo not drawn)	0.26	i
O=C([O-])c1cc(-c2ccccc2)cc(-c2ccccc2)[n+]1Cc1ccccc1	nt	i
c1ccc(N(c2ccccc2)c2nc(N3CCCC3)nc(-n3ccnc3)n2)cc1	nt	i
Cc1nc2ccccc2c(=O)n1-c1cccc(NC(=O)c2cccs2)c1	0.47	i
c1ccc(Cc2nn3c(C4COc5ccccc5O4)nnc3s2)cc1 (stereo not drawn)	nt	i
C=CCn1c(=O)c(C(=O)Nc2ccccc2C)c(O)c2ccccc21	-6.12	-6.12*
O=C(NCc1ccccc1)c1ccc(-c2ccccc2F)o1	nt	i
COc1ccccc1OCC(=O)NC1CCCc2ccccc21 (stereo not drawn)	nt	i
CC(C)CC(C(=O)N1CCc2ccccc2C1)N1C(=O)c2ccccc2C1=O (stereo not drawn)	-6.53	-6.53*
CCOC(=O)CCc1c(C)nc2c(c(C)nn2C(C)(C)C)c1C	-7.78	-7.78*
COc1ccccc1CNC(=O)CSc1ccc(Br)cc1	nt	i
COc1cc(O)cc2c1[C@@H]1Oc3c(ccc(O)c3CC=C(C)C)[C@@H]1CO2	-6.46	-6.46*
SMILES	KCNQ2 enhance	KCNQ2 inh
Cc1ccc(SCCNC(=O)/C=C/c2ccc([N+](=O)[O-])cc2)cc1	6.2*	i
COc1cc(-c2nc3ccccn3c2NCC2CCCO2)ccc1O (stereo not drawn)	0.81	i
O=C(c1ccco1)N1CCN(CCOCCOc2cccc3ccccc23)CC1	0.35	i
CN(C(=S)Nc1ccc(F)cc1)C(c1ccccc1)c1ccccc1	nt	i
CCc1ccc(C2C(C#N)=C(N)OC3=C2C(=O)CCC3)s1 (stereo not drawn)	1.34	i
COc1ccccc1N(CC1CO1)S(=O)(=O)c1ccc(C)cc1 (stereo not drawn)	nt	i
CCc1ccc(C(=O)Cc2cc3cccc(OC)c3oc2=O)cc1	nt	i
CCOC(=O)c1c(-c2ncc(C(F)(F)F)cc2Cl)noc1C	nt	i
COc1cc2c(cc1OC)C(C)N(S(=O)(=O)c1cccs1)CC2 (stereo not drawn)	1.16	i
C/C(=N/NC(=O)CNC(=O)CCc1ccccc1)c1ccc(Cl)c(Cl)c1	1.05	i
Cc1ccccc1CC(=O)NCC1CCCCC1	4.23	i
CCn1cc(C2=NC(c3ccccc3)CO2)c2ccccc21 (stereo not drawn)	-5.7	-5.7*
Cc1ccccc1C(=O)Nc1ccccc1N1CCCCC1	nt	i
CCOC(=O)c1oc2ccccc2c1NC(=O)CCl	nt	i
Cc1cccc(-n2cc(CN(C)Cc3nccn3C)c(-c3cccc(F)c3)n2)c1	-6.71	-6.71*
CCC(C)[C@H](NC(=O)Nc1ccc(C)cc1C)C(=O)O (stereo partly drawn)	2.69	i
Cc1cc(C)cc(NC(=O)c2ccc(Cn3nc(C)c(Cl)c3C)o2)c1	nt	i
COc1ccc(NC(=O)/C(Cl)=C(/Cl)S(=O)(=O)Cc2ccccc2)cn1	5.5*	i

High-throughput results deposited in PubChem by Johns Hopkins Ion Channel Center.
